Source: PubChem
TWEAK-Fn14 inh = TWEAK-Fn14 signaling inhibition; AID 1159606; TWEAK-stimulated Fn14 reporter cells, luciferase luminescence, 8 h; actives 2% (n = 360,000); inhibition, % at 10 µM; in the data active = inhibition above about 50%
aDG glyco act = alpha-DG glycosylation activation | Pro5-aDG cells, alpha-DG glycosylation AlphaScreen (IIH6); 0% Pro5, 100% B10-LARGE cell signal | activation, % at 10 µM | actives 0.22% (n = 360,000);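 active = activation of at least 8% versus controls, or a plate z-score of at least 8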;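 note: Pro5 are CHO cells carrying HIG-tagged alpha-DG that lacks glycosylation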
LMP1 NFkB inh = reduces LMP1-driven NF-kappaB luciferase signal. LMP1-induced NF-kappaB luciferase reporter cells, luminescence. inhibition, % at 12.5 µM. actives 0.69% (n = 350,000). AID 504558; in the data active = inhibition above about 41%;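 note: 0% = neutral control wells and 100% = reference inhibitor control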
LGR2 antag = Drosophila LGR2 receptor signaling inhibition; HEK293 LGR2, CRE-luciferase, bursicon-stimulated, 4 h; AID 720647; actives 0.35% (n = 380,000); inhibition, % at 9.99 µM;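 active = drop in luminescence signal, shown as inhibition above about 50% in the replicate tests, limit read from the data, passing the limit was not always enough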;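 note: agonist challenge used bursicon conditioned medium at about half maximal strength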
TROY signal inh = blocks TROY-dependent signaling in reporter cells | inhibition, % at 10 µM | AID 1347056 | Q293 LMP1-TROYcd NF-kB luciferase reporter, 4 h | actives 0.98% (n = 360,000);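 active = compounds whose plate-normalised and pattern-corrected inhibition of the luciferase reporter signal at the single screening dose is 50% or more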
HSP90 inh = blocks HSP90-mediated luciferase refolding in reticulocyte lysate. Rabbit reticulocyte lysate, luciferase refolding luminescence, 3 h. inhibition, % at 5.6 µM. actives 0.91% (n = 290,000);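 active = inhibition above the screen-wide mean plus 3 SD, computed separately per campaign, cut at about 16% in these data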;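 note: 0% = DMSO wells and 100% = 60 µM geldanamycin wells; inhibitors lower the luminescence because luciferase stays unfolded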
* = called active by the depositor; ? = inconclusive; / = no result given. Rows were chosen to be rich in hits. Some 2.6% of all compounds tested hit in one or more screens of this group.

SMILES | TWEAK-Fn14 inh | aDG glyco act | LMP1 NFkB inh | LGR2 antag | TROY signal inh | HSP90 inh
O=C(O)c1cc2nccc(-c3ccco3)n2n1 | 16.1 | -0.2 | -9.0 | 1.1 | -13.5 | -4.0
COC(=O)c1ccc(COc2cccc3c2CCN(Cc2cccc(C)c2)C3=O)o1 | 55.4* | 1.5 | 11.9 | 8.2 | 38.4 | 0.7
Cc1ccc(NC2=C(Cl)C(=O)c3ccccc3C2=O)cc1 | 10.7 | -1.1 | -5.9 | -25.0 | -39.2 | 3.7
CO[C@@H]1CN(C)C(=O)c2cc(NC(=O)Cc3ccccc3)ccc2OC[C@@H](C)N(C(C)=O)C[C@H]1C | / | / | / | -7.7 | / | /
CC1Cc2ccccc2N1C(=O)Cn1nnc(-c2ccccc2NC(=O)C2CCC2)n1 (stereo not drawn) | 45.5 | 0.3 | 7.6 | / | 59.4* | -0.8
O=C(Nc1ccc2c(c1)OCO2)N[C@H]1CC[C@@H](CCNC(=O)C2CCOCC2)O[C@H]1CO | / | / | / | 8.4 | / | /
Nc1ccccc1C#Cc1ccc([N+](=O)[O-])cc1 | -22.9 | 0.0 | -58.3 | -114.5 | -73.3 | /
COc1ccc(-c2cc(CCCC(=O)N3CCN(c4ccc(OC)cc4)CC3)no2)cc1 | 51.3* | -0.1 | 8.7 | -7.6 | 24.0 | 0.5
CC(C)(C)OC(=O)N(Cc1ccccc1)Cc1ccc(OCc2cccc(NC(=O)C3CC3)c2)cc1 | 57.5* | 0.2 | 10.2 | 11.4 | 17.1 | /
CCCCSc1nc(C)cc(SCC(=O)N/N=C/c2cccc(OC)c2O)n1 | 103.5* | 0.5 | 15.4 | ? | / | 0.3
O=C(Nc1nc(-c2ccc3c(c2)OCCO3)cs1)c1ccc(Br)o1 | 27.8 | -0.2 | 0.5 | -11.0 | 54.7* | /
O=C(C=Cc1cccs1)c1cccs1 | 6.9 | 0.1 | -6.6 | -39.7 | -44.3 | /
O=C(Nc1nc(-c2ccc3c(c2)OCCO3)cs1)c1ccc(S(=O)(=O)N2CCCCC2)cc1 | 32.1 | 0.2 | 30.5 | 26.8 | 11.4 | 5.2
C[C@@H]1CCCCO[C@H](CN(C)C)[C@H](C)CN([C@H](C)CO)C(=O)c2cc(N(C)C)ccc2O1 | / | / | / | 0.8 | / | /
C[C@@H]1CN([C@@H](C)CO)C(=O)Cc2cc(NC(=O)Nc3ccc(F)cc3)ccc2O[C@H]1CN(C)C(=O)Nc1ccccc1 | / | / | / | 2.4 | / | /
Cc1cc(C(=O)N2CCc3ccccc32)n(-c2ccccc2)n1 | 5.4 | 0.1 | -6.8 | -2.9 | 12.5 | 3.8
COc1cccc2c1C(=O)c1c(O)c3c(c(O)c1C2=O)C[C@](O)(C(C)=O)C[C@H]3O[C@@H]1C[C@@H](N)[C@@H](O)[C@@H](C)O1 | 97.2* | -0.4 | 91.4* | 0.7 | 77.3* | /
Nc1c(S(=O)(=O)c2cccs2)c2nc3ccccc3nc2n1Cc1cccs1 | 24.5 | 0.0 | -30.0 | / | 69.8* | 1.7
O=C(C1COc2ccccc2O1)N1CCN(Cc2ccc(Br)cc2F)CC1 (stereo not drawn) | 63.9* | 0.2 | 3.4 | 4.6 | 14.9 | 3.9
COc1cc(C=NO)nc(-c2ccccn2)c1 | 0.0 | 1.5 | 57.1* | 3.7 | 10.4 | /
O=C(O)CN1C(=O)/C(=C\c2cc(Br)ccc2OCc2ccc([N+](=O)[O-])cc2)SC1=S | -32.8 | 0.2 | -2.4 | 3.4 | 10.2 | -2.0
CCC(=O)N1[C@H](CO)[C@@H]2c3ccccc3N(S(=O)(=O)c3ccccc3F)C[C@@H]21 | / | / | / | 9.2 | / | /
Cc1ccnc(NC(=O)COc2ccccc2[N+](=O)[O-])c1 | 51.0* | -0.3 | 14.0 | -4.7 | 6.8 | 0.8
Cc1cccc(C(=O)O/N=C(\N)Cc2cccc3ccccc23)c1 | -18.1 | 0.7 | -7.8 | / | -19.2 | 16.7*
O=c1cc(-c2ccccc2Cl)oc2c([N+](=O)[O-])c(O)cc(O)c12 | 96.2* | 0.0 | 17.0 | 69.8* | 51.5* | -3.9
SMILES | TWEAK-Fn14 inh | aDG glyco act | LMP1 NFkB inh | LGR2 antag | TROY signal inh | HSP90 inh
Oc1cc(-c2ccncc2)cc2cccnc12 | 59.9* | 0.0 | -2.9 | 35.6 | 5.1 | /
COc1cccc(-c2ccc3c(c2)[C@@H]2[C@@H](CCN2Cc2ccccc2OC)[C@@H](CO)N3)c1 | / | / | / | -11.0 | / | /
Cc1noc(C)c1C(=O)OCC(=O)c1c[nH]c2ccccc12 | 6.5 | 0.4 | -2.4 | / | -26.8 | -1.3
CCN(CC)S(=O)(=O)c1cccc(NC(=O)Nc2cccc(C(F)(F)F)c2)c1 | 78.5* | 1.0 | 46.0* | / | 56.4* | -2.9
O=C(NCC[C@H]1CC[C@H](NC(=O)c2cnccn2)[C@H](CO)O1)Nc1ccc(Cl)cc1 | / | / | / | -19.1 | / | /
COc1ccc(OC)c(C(=O)c2ccc(C(=O)c3cc(OC)ccc3OC)cc2)c1 | 6.3 | 0.0 | 20.4 | 7.5 | 13.7 | 0.0
CC(=O)Nc1ccc(-c2ccnc(-c3ccc(NC(C)=O)cc3)n2)cc1 | 62.1* | 0.6 | -3.5 | -13.6 | -14.6 | -0.8
O=C(Cc1ccccc1[N+](=O)[O-])NCC1(c2cccc3c2OCO3)OCCO1 | -4.6 | -0.1 | 45.8* | -5.2 | -7.0 | /
COc1ccc(F)cc1-c1cc(C(=O)NCc2cc(C(F)(F)F)cc(C(F)(F)F)c2)[nH]n1 | 8.0 | 0.5 | / | 22.1 | 29.4 | /
CCCCCc1ccc(OCCC[n+]2ccccc2)c(CCCCC)c1 | 67.1* | 0.0 | 24.9 | 14.5 | 47.1 | 11.8
C[C@@H]1CN([C@H](C)CO)S(=O)(=O)c2ccc(C#CC3CC3)cc2O[C@H]1CN(C)C(=O)c1cccnc1 | / | / | / | -8.6 | / | /
O=C1/C(=C/c2cccnc2)CCc2c1[nH]c1ccccc21 | 62.4* | 0.3 | 10.6 | -62.5 | 7.4 | -3.4
Cc1nnc(NC(=O)c2cccc(S(=O)(=O)N3CCc4ccccc43)c2)s1 | 13.4 | -0.2 | -1.3 | / | / | 5.8
Cc1ccc(S(=O)(=O)N2CCCCC2C)cc1[N+](=O)[O-] (stereo not drawn) | -24.7 | -0.1 | -3.1 | 23.6 | 8.6 | 16.4*
O=C1c2cccnc2C(=O)N1C1CCCCC1 | -0.5 | 0.0 | -2.1 | -0.7 | 13.0 | 6.5
O=C(c1ccccc1)c1coc2ccc(O)c(CN3CCOCC3)c12 | 6.0 | 0.0 | -3.2 | / | -6.4 | 1.2
COc1ccc2c3c(n(C)c2c1)[C@@H](CO)NCC31CN(C(=O)Nc2ccccc2F)C1 | / | / | / | -11.6 | / | /
CCOCCCNC(=O)Cn1cnc2c(cnn2-c2ccc(C)c(C)c2)c1=O | 108.0* | 0.3 | 3.2 | -6.2 | -1.9 | -0.1
O=C(COc1ccccc1)NNc1nc2ccccc2s1 | 70.0* | -0.2 | -9.3 | -2.7 | 85.4* | 14.4
Cc1cc(C)nc(Sc2ccc([N+](=O)[O-])cc2[N+](=O)[O-])n1 | 57.7* | 1.5 | -35.7 | 20.3 | 20.6 | -3.6
